Phagocytosis inh – inhibitors of macrophage phagocytosis, primary screen, imaging, J774A.1 cells, IgG beads; J774A.1 macrophage IgG-bead phagocytosis; inhibition, % at 5 µM; 110,000 compounds, 0.07% hits; AID 1029, 2008;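 active = inhibition above the mean of the plate negative controls plus 5 SD, cut at about 13% in these data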;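 note: phagocytic index as fraction of beads internalized from green versus red external bead signal; plate controls were DMSO negative control for no effect and cytochalasin-D positive control for full effect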
MRP reversal – reversal of MRP1-mediated doxorubicin resistance, primary screen, H69AR cells, doxorubicin co-treatment | H69AR cells + 2 uM doxorubicin, CellTiter-Glo, 72 h | differential viability (reversal), % at 10 µM | 85,000 compounds, 0.04% hits | AID 602, 2007;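 active = viability drop by adding the cancer drug above about 55%, with treated viability meeting a 40% cutoff, limit read from the data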;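 note: viability without doxorubicin minus viability with 2 µM doxorubicin for each compound; larger differential means the compound sensitizes cells more to doxorubicin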
MRP-1 activ – H69AR viability gain despite doxorubicin, primary screen, MRP-1 activator project, H69AR cells, CellTiter-Glo; viability rescue; viability increase, % at 10 µM; 140,000 compounds, 0.61% hits;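 active = viability gain under doxorubicin at or above a set limit, the compound median plus 3 SD, cut at about 4.7% in these data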;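 note: MRP-1 overexpressing cells given doxorubicin 25 µM after compound pretreatment; 18-22 h compound pretreatment then 72 h with doxorubicin before readout; 0% = doxorubicin-only wells and 100% = vehicle-treated cells without doxorubicin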
* hit, by the source's call; . = no result given; + = active, no number; [ ] = another dose, or the depositor's remark. Only some compounds are listed: those with a hit (about 0.72% of all), similar ones and a draw of the others.

SMILES	Phagocytosis inh	MRP reversal	MRP-1 activ
Cc1ccc(CNC(=O)C2CCN(S(=O)(=O)N3CCC4(CC3)OCCO4)CC2)cc1	-2.3	.	0.3
CCOC(=O)C1=C(C)Nc2sc(C(=O)c3ccc(OC)cc3)c(N)c2C1c1ccc(C(=O)OC)cc1 (configuration not stated)	-2.1	.	7.3*
C[C@@H]1C[C@H]2[C@@H]3C[C@H](F)C4=CC(=O)C=C[C@]4(C)[C@@]3(F)[C@@H](O)C[C@]2(C)[C@@]1(O)C(=O)COC(=O)C(C)(C)C	.	-10.6	4.3
CCn1nnc(NC(=O)c2ccc(-c3ccc(Cl)cc3)o2)n1	0.7	11.4	-2.2
CCN(CC)CCN(Cc1cc2cc(C)ccc2[nH]c1=O)C(=S)NCc1ccco1	-4.9	.	-4.0
Cc1nc(NC(=S)NC(=O)c2ccccc2)sc1C(=O)N(C)C	-0.5	.	7.7*
Cc1nn(C)c(C)c1NC(=O)CSc1nc(-c2ccccc2Cl)nc2c1cnn2-c1ccccc1	-0.1	-26.1	-2.5
O=[N+]([O-])c1cc(C(F)(F)F)ccc1NCCNC(=S)Nc1ccc(Cl)cc1	-0.4	.	-6.3
O=c1cc(CNc2ccc(Br)cc2)nc2sccn12	10.3	.	8.7*
COC(=O)c1ccc(NC(=O)C(=O)N2CCN(C(=S)Nc3ccc(OC)cc3)CC2)cc1	-11.0	.	0.3
CCOc1cc(/C=N/NC(=O)c2cc(C)[nH]n2)ccc1OC(=O)c1ccc([N+](=O)[O-])cc1	0.7	.	-2.9
COc1ccc(OCCSc2nnc(Cc3cccc4ccccc34)n2N)cc1	-0.2	.	0.3
CN(Cc1cc(=O)n2ccsc2n1)c1ccccc1	-9.3	.	0.9
Cc1cccc(-c2noc(CCC(=O)NCc3ccccc3)n2)c1	0.8	-0.8	-0.6
NCCCC[C@@H]1NC(=O)c2cc([N+](=O)[O-])cc(I)c2SC[C@@H](C(=O)NCC(N)=O)NC(=O)CNC1=O	.	.	-0.8
Cc1cc(C)n(CCC(=O)N/N=C/c2ccccc2O)n1	-5.3	.	5.6*
CN1CCN(c2nc(-c3ccccn3)nc3ccccc23)CC1	.	67.7*	-3.4
CCN1C(c2ccccc2)=C(c2ccccc2)S/C1=C\C=C1/SC(=S)N(C)C1=O	.	-5.8	.
Cc1sc2nc(CN3CCCCC3)nc(Cl)c2c1C	-6.4	.	-5.7
Cc1ccc(NC(=O)CCC(=O)OCc2ccc(Br)cc2)cc1	-5.9	.	-1.6
CC1=NN(c2ccc(C)c(C)c2)C(=O)C1C(c1cccc(O)c1)C1C(=O)N(c2ccc(C)c(C)c2)N=C1C (configuration not stated)	.	.	-4.0
O=C(Cc1nn[nH]n1)c1ccccc1O	-2.2	.	0.6
CC1CCc2c(sc3nc(CSc4ncn[nH]4)[nH]c(=O)c23)C1 (configuration not stated)	-7.7	.	17.9*
COC(=O)Nc1cc(C(F)(F)F)ccc1N1CCN(c2ccccc2)CC1	90.0*	-3.4	1.5
O=C(Nc1nc2nccc(-c3ccccc3)n2n1)C(Cl)(Cl)Cl	.	.	0.2
SMILES	Phagocytosis inh	MRP reversal	MRP-1 activ
Cc1ccc(NC(=O)CCC(=O)N/N=C/c2cccs2)cc1C	-2.3	.	7.2*
Cc1cc(Cl)c(S(=O)(=O)Nc2cccc(O)c2)cc1OCC(N)=O	-3.8	.	-2.5
O=C(Nc1ncc(Cc2ccccc2Cl)s1)c1ccc([N+](=O)[O-])cc1	-6.0	.	1.2
Cc1cc(C)cc(-c2nc(-c3ccncc3)no2)c1	.	13.5	-0.6
CC1CCN(C(=O)CCc2ccc(Oc3cc([N+](=O)[O-])cc([N+](=O)[O-])c3)cc2)CC1	-14.1	.	-1.6
COC(=O)c1cc(C(=O)OC)cc(-n2c(C)cc(C(=O)COC(=O)CNS(=O)(=O)c3ccc(C)cc3)c2C)c1	-9.8	.	0.0
C/C(=N\NC(=O)c1ccc(Cn2cc(Br)cn2)o1)c1cccc(NC(=O)C(C)(C)C)c1	-2.5	.	0.1
Cc1ccc(-c2csc(NC(=O)C3=COCCO3)n2)cc1	-10.0	.	2.0
Cc1nc(=O)c(-c2ccccc2)c(C)n1Cc1ccccc1	-1.2	8.1	-2.6
Cn1c(Cc2cccc3ccccc23)nnc1SCc1ccc([N+](=O)[O-])cc1	-5.3	.	-0.7
COC(=O)c1ccc(N(C(=O)c2ccco2)C(C(=O)NC2CCCC2)c2ccco2)cc1 (configuration not stated)	.	-3.7	-2.5
CN(CC(=O)N1CCCC1)S(=O)(=O)c1cc(Cl)ccc1Cl	25.2*[artifact]	7.6	1.2
COc1ccc(/C=C/C(=O)NCc2cn(C)nc2C)cc1COc1ccc(Cl)cc1Br	0.9	.	2.8
Cc1nn(Cc2ccccc2)c(C)c1NC(=O)c1cc(-c2cccs2)on1	-1.5	1.8	4.8*
CCN(CC)c1ccc(/C=C2\CCC(/C=C(\C#N)C(=O)Nc3ccccc3F)=C2N2CCOCC2)cc1	+[fluoresces]	.	-3.0
C/C(=N\NC(=O)c1cccc(S(=O)(=O)Nc2cccc(Cl)c2)c1)c1cccs1	7.8	.	5.6*
CC(C)c1ccc(NC(=S)NCCc2c[nH]c3ccccc23)cc1	.	.	-3.3
CC(C)(C)c1ccc(-c2nnc3sc(-c4ccncc4)nn23)cc1	-5.2	.	-1.6

Screens as filed in PubChem BioAssay.
